Molecules are shown by their SMILES. Hit rate of the full screen: of about 2,100 compounds, about 650 (31%) were called active. About 16% were inconclusive and are not listed. Calls come from the whole dose curve; as a rule, active = well fitted inhibition curve with a large enough effect; inconclusive = small, poorly fitted or top-dose-only effect; inactive = flat fitted curve, though single readings scatter. Some of the results follow. Entries that show only a call come without a potency.
Potency is the fitted concentration of half-maximal effect.

The assay is described as follows: qHTS for inhibitors of Vif-A3G interactions: Cherry picks. Note: nearly all actives have a fitted effect of over 80% in size. Particulars: HeLa A3G-eYFP + Vif (tagged APOBEC3G with the HIV-1 protein that degrades it), 24 h; Potency: eYFP fluorescence increase; series mostly up to 36.9 µM. The text has this:
The recent discovery and characterization of host restriction factors, which provide a potent defense to invading retroviruses, has provided new targets for antiviral drug development. APOBEC3G (A3G) and APOBEC3F (A3F) are potent cytidine deaminases that block HIV-1 replication; HIV-1 expresses the Vif protein, which counteracts A3G and A3F by binding to them and inducing their proteasomal degradation. The Vif-A3G and Vif-A3F interactions provide two potential targets for development of small molecules which can interfere with the ability of Vif to degrade A3G or A3F. […] To identify inhibitors that can interfere with Vif mediated degradation of A3G and A3F, we have developed Hela cell lines that stably express A3G or A3F tagged with eYFP at the C-terminal end (A3G-eYFP or A3F-eYFP, respectively) and Vif. In the absence of an inhibitor, Vif induces degradation of A3G-eYFP and A3F-eYFP, and the cells are not fluorescent. In the presence of an inhibitor, it is expected that Vif will be unable to degrade A3G-eYFP and/or A3F-eYFP, resulting in an increase in yellow fluorescence. In this assay, Vif A3G was screened against the cherry picks ordered from the MLSMR. NIH Chemical Genomics Center [NCGC] NIH Molecular Libraries Probe Centers Network [MLPCN] MLPCN Grant: MH093245 Assay Submitter (PI): Vinay Pathak, National Cancer Institute
A3G-Vif cells were harvested from T225 flask and resuspended in phenol free OPTI-MEM medium with 5% FBS. Then 5 uL of 140,000 cells/mL resuspended cells was dispensed into each well of low base Aurora COC 1,536-well plates (black walled, clear bottom) using a Multidrop Combi dispenser. After overnight culture at 37 deg C with 5% CO2, a total of 23 nL of compounds at 5 selected concentrations from the NPC or positive control (2 mM stock of MG132) in DMSO was transferred to each well of the assay plate using a pintool (Kalypsys, San Diego, CA), and the plates were further incubated at 37 deg C with 5% CO2 for 24 hours. After that, the plates were measured on Acumen Explorer (TTP Lab Tech). The fluorescence was detected by 488 nm/Ex and […].
(In general: qHTS replaces the single test concentration by a dilution series.)
As to `Cc1ccc(NC(=O)CSc2ccccc2NC(=O)c2cccc(Cl)c2)cc1Cl`, the Potency result is “inactive”.
Then `S=c1[nH]nc(-c2cccnc2)n1/N=C/C(Cl)=C\c1ccccc1`, with “inactive”; and `CC(=O)n1c2ccccc2c2nc3ccccc3nc21`, with 9.2 µM (active).
Then `COc1cccc(/C(O)=C/c2nc3ccc(C(=O)NCCc4ccc(Cl)cc4)cc3[nH]c2=O)c1`, with 16.4 µM (active).
Turning to `COc1ccc(N=c2oc3ccc(OC)cc3cc2-c2nc3ccccc3[nH]2)cc1`, the Potency result is “inactive”.
Then `COc1ccc(-c2cc(NC=O)c3ncc(-c4cccc(C(F)(F)F)c4)n3c2)cc1OC`, with “inactive”; and `CN1C(=O)N(C)c2ccc(C=O)c3cccc1c23`, with “inactive”.
For `Cc1ccccc1/C=C\c1nc2ccccc2c(=O)[nH]1`, the Potency result was “inactive”.
For `CCCN1C(=O)/C(=C/C=C2\N(CC)c3ccccc3C2(C)C)SC1=S`, the Potency was 3.96 µM (active).
Then `COc1ccc(OC)c(NC(=O)c2sc3nc(Cc4ccccc4)cc(C(F)(F)F)c3c2N)c1`, with 4.61 µM (active); and `COC(=O)/C(=C\Nc1ccc(Cl)cc1Cl)NC(=O)c1ccc(OC)cc1`, with “inactive”.
As for `COc1ccc(NC(=O)c2c(C)noc2-c2snnc2C)cc1`, the Potency entry is “inactive”.
Then `COc1ccc(/C=N\NC(=O)c2ccccc2F)cc1COc1ccc(F)cc1F`, with “inactive”; and `CC(=O)Nc1sc2c(c1-c1nc3ccccc3s1)CCN(C(C)C)C2`, with 18.4 µM (active).
Take `COc1ccc(S(=O)(=O)NN(C)c2nc(C(F)(F)F)nc3ccccc23)cc1`: the Potency entry is “inactive”.
Take `O=[N+]([O-])c1ccccc1S(=O)(=O)Nc1ccc(-c2ccc(N3CCOCC3)nn2)cc1`: the Potency was 23.1 µM (active).
Turning to `O=C(N=c1ccn(-c2nc3ccccc3nc2NS(=O)(=O)c2ccc(Cl)cc2)cc1)c1cccs1`, the Potency was 16.4 µM (active).
The result for `Cn1cccc1/C=C1\CC(C(C)(C)C)C/C(=C\c2cccn2C)C1=O` (centres undefined) reads 7.31 µM (active); that for `COc1cc2c3nnc(-c4ccc(F)cc4)c-3cn(Cc3ccc(C)cc3)c2cc1OC`, 5.59 µM (active); that for `COc1cc(C2c3cc4c(cc3OC(C)(N3CCCC3)C2C)OCO4)cc(OC)c1OC` (centres undefined), “inactive”.
Then `O=[N+]([O-])c1ccc(N/N=C/c2c[nH]c3ccccc23)c(S(=O)(=O)Nc2ccc(Cl)cc2)c1`, with 18.4 µM (active).
Then `COc1ccccc1C1=NOC(COc2ccc3c(C)cc(=O)oc3c2)C1` (centres undefined), with “inactive”; and `C/C(CC(=O)NCc1ccc(Cl)cc1)=N\NC(=O)COc1ccc(C)cc1Br`, with “inactive”; and `Cc1cc(C)n(-c2nc3c(c(=O)[nH]c(=O)n3C)n2CC(O)COc2ccc(Cl)cc2Cl)n1` (centres undefined), with “inactive”.
On to `COc1cc(C2Sc3ccccc3NC3=C2C(=O)OC3)cc(OC)c1OC` (centres undefined), for which the Potency result is “inactive”.
As to `CCCOc1ccc2cc(C(=O)NCc3ccccc3)c(=O)oc2c1`, the Potency result was “inactive”.
Then `COc1ccc(Nc2nc(C)nc3sc4c(c23)CCC4)cc1O`, with “inactive”.
`CC1=C/C(=C\C=C(C#N)C#N)N(C)c2ccccc21`: the Potency is 2.59 µM (active).
Then `COc1ccc2nc(N3C(=O)/C(=C/c4ccccc4)NC3=S)sc2c1`, with 3.66 µM (active); and `COc1cccc(C2=CC(c3cc(Br)ccc3F)n3nnnc3N2)c1` (centres undefined), with “inactive”; and `CN(C)c1ccc(/C=N/NC(=O)c2ccccc2Cl)cc1`, with “inactive”.
Then `CSc1ccc(/C=N/NC(=O)c2ccccc2Cl)cc1`, with “inactive”.
Then `CN[C@H]1CCc2cc(OC)c(OC)c(OC)c2-c2ccc(N(C)CC(OC)OC)c(=O)cc21`, with “inactive”.
`COc1ccc(NC(=O)CSc2ccc3c4c(cccc24)C(=O)c2ccccc2-3)cc1`: the Potency was 7.31 µM (active).
In the case of `CCc1cccc2cc3c(N)c(C(=O)Nc4ccc(S(=O)(=O)N5CCCC5)cc4)sc3nc12`, the Potency is 4.98 µM (active).
Take `Cc1ccc(-c2cc(C(=O)N/N=C/C(Br)=C/c3ccccc3)n[nH]2)o1`: the Potency result is “inactive”.
Then `Cc1ccc(C)c(C2NC(=O)c3ccccc3N2)c1` (centres undefined), with “inactive”.
Then `COc1cc(/C=C2/CCC/C(=C\c3cc(O)c(OC)c(Cl)c3)C2=O)cc(Cl)c1O`, with 18.4 µM (active); and `Cc1ccc(/C=C/c2ccc(N(C)C)cc2)[n+](C)c1`, with 14 µM (active); and `O=C(CSc1ccccc1)Nc1nc2ccccc2[nH]1`, with “inactive”.
Then `Cn1c(=O)c2cc(NC(=O)NCc3ccccc3)ccc2n1C/C=C/c1ccccc1`, with “inactive”.
`CC(O)CN(CC(C)O)c1ccc2c(c1)Cc1cc([N+](=O)[O-])ccc1-2` (centres undefined): the Potency was 3.26 µM (active).
Then `COc1ccc(S(=O)(=O)Nc2cccc(-c3ccc4nncn4n3)c2)cc1F`, with “inactive”; and `Cc1ccc2nc(NS(=O)(=O)c3ccc(Cl)cc3)c(Nc3ccc(C(=O)O)cc3)nc2c1`, with “inactive”.
`COc1cc(/C=C(\C#N)c2nc3ccccc3[nH]2)cc(Cl)c1OCc1ccccc1Cl`: the Potency is 18.4 µM (active).
Regarding `COc1cc(C(=O)N/N=C(\C)c2ccccn2)cc(OC)c1OC`, the Potency result is “inactive”.
Consider `CCN(c1ccc(NC(=O)CCc2nc3sc4c(c3c(=O)[nH]2)CCCC4)cc1)C(C)C`, for which the Potency entry is “inactive”.
As to `COc1cccc(C2=CC(c3ccccc3)n3nnnc3N2)c1` (centres undefined), the Potency entry is “inactive”.
Then `CCn1c(CNC(=O)c2cc(OC)c(OC)c(OC)c2)cc2cc(C)ccc21`, with “inactive”.
Then `O=C(C[n+]1cccc2cccc(O)c21)c1ccc2ccccc2c1`, with “inactive”; and `CC[n+]1c(/C=C/N(C)c2ccccc2)oc2ccc(F)cc21`, with 17.7 µM (active); and `O=C(O)Cc1sc(NC2CCCCC2)nc1-c1ccc(Cl)cc1`, with “inactive”.
Then `COc1ccc(OC)c(-c2cc(-c3cccnc3)nc(N)c2C#N)c1`, with “inactive”; and `C(=C\c1c[nH]c2ccccc12)/c1nccc2ccccc12`, with 14.6 µM (active).

The values are drawn from PubChem BioAssay AID651812 (National Center for Advancing Translational Sciences (NCATS), 2012).
